The source of these data is PubChem BioAssay.

For orientation: inhibition means the change of the read-out against control, counted positive when it falls. By viability is commonly meant a read-out of living cells in per cent, often relative to untreated cells.

SMILES strings stand for the structures. Where “and” joins values, the source holds several entries; their conditions need not be identical. Identical values can stand only once. Results filed as inconclusive are left out. For some assays here: Results with a measured potency or affinity are listed apart. Calls of active or inactive are those of the source.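 Rule for the calls, unless noted: active = at least 20% inhibition of 6-phosphogluconate dehydrogenase activity; inactive = the rest.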

The target in assay [1] is ATP-dependent translocase ABCB1 (Homo sapiens) (UniProt P08183). In words: P-glycoprotein substrate transport blockade – cell-based (AID 377; in the data active = fluorescence slope change above about 50%). The following applies: MDR1-expressing cells, fluorescent substrate accumulation slope; stronger effect = higher value; concentration not given here.
Assay [2] in a line: blockers of polyQ-driven CASP3 activation – cell-based (AID 1583). As to conditions: polyglutamine-induced caspase-3 activation, cell assay; stronger effect = higher value;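 tested at 10 µM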.
Assay [3] can be described thus: yeast 75Q aggregation reduction – 75Q-TubU reporter (AID 1593). The following applies: Yeast 75Q polyglutamine aggregation reporter.
The nature of assay [4]: blockers of cytochrome c efflux from mitochondria – biochemical, purified mitochondria (AID 1603).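 Note: mouse liver mitochondria challenged with calcium chloride; signal normalized to the plate average as 100%.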 As to conditions: stronger effect = lower value.
Assay [5] in a line: polyglutamine aggregate formation blockers (AID 1604). The following applies: polyglutamine-induced protein aggregation inhibition assay; stronger effect = higher value; tested at 2.5 µM.
A short description of assay [6]: glutamate transport activators, MN-1 cells, MN-1 cell line (AID 1612).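 Note: tested at 1 µM final; 0% = mean of DMSO vehicle wells on each plate; positive means more glutamate uptake than control and negative means less.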 As to conditions: MN-1 motor neuron cells, stronger effect = higher value.
Assay [7] can be described thus: GFP-Q80 aggregate reduction, neuronal-like cells, cell-based, NGF-treated PC12, GFPQ80 (AID 1614).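 Note: lower means fewer inclusions and 0 means no inclusions at all.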 As to conditions: PC12 NGF-treated GFP-polyQ80 inclusion reduction.
A short description of assay [8]: 75Q-TubH aggregate inhibition, S. cerevisiae, yeast (AID 1616). As to conditions: S. cerevisiae 75Q-TubH polyglutamine aggregation suppression; stronger effect = higher value.
A short description of assay [9]: compounds altering viability of human ES cells (AID 493140; call rule not given here;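 note: cells exposed to compounds for four days before counting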). As to conditions: human embryonic stem cell survival screen; stronger effect = higher value.
Assay [10] is described as follows: P. berghei load reduction in hepatocytes – cell-based, HepG2, luciferase luminescence, HepG2 viability, primary screen (AID 624349; in the data active = parasite load remaining mostly below about 12%, no sharp cut-off; inactive = mostly above about 10%;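 note: 100% = mean of DMSO negative control wells on the same plate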). As to conditions: P. berghei liver stage in HepG2, luciferase luminescence, concentration not given here; parasite load remaining: stronger effect = lower value; viability: measured here: HepG2 viability without parasites.
The target in assay [11] is 6-phosphogluconate dehydrogenase, decarboxylating (Homo sapiens) (UniProt P52209). Kind of assay: inhibition of human phosphogluconate dehydrogenase – biochemical, recombinant enzyme, NADPH absorbance, primary screen (AID 1159550). As to conditions: recombinant 6PGD, NADPH absorbance 341 nm; at 10 µM; stronger effect = higher value.
Assay [12] can be described thus: viability loss with induced miR-34 in A549 – imaging, A549 dox-inducible miR-34, nuclei and caspase counts, primary screen (AID 1347080;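 active = compounds whose cell count with miR-34 switched on is under 0.7 times the count with it off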). As to conditions: A549 miR-34 inducible, Hoechst nuclei count, 48 h.
Assay [13] has as its target Mitogen-activated protein kinase 7 (Homo sapiens) (UniProt Q13164). Kind of assay: Gal4-ERK5 driven luciferase induction – cell-based, HTS, primary screen (AID 1508626;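 active = luciferase signal above three times the same-plate solvent-only control wells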;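 note: luciferase driven by Gal4-ERK5 fusion binding five Gal4 sites before minimal TATA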). As to conditions: HeLa Gal4-ERK5 transactivation, 18 h, at 5 µM, stronger effect = higher value.
The target in assay [14] is NAD(+) hydrolase SARM1 (Homo sapiens) (UniProt Q6SZW1). In words: blocking NAD cleavage by SARM1 SAM-TIR – cell lysate, NAD-Glo luminescence (AID 1508614;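 active = compound whose remaining NAD level is above about 45 nM, limit read from the data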;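 note: higher remaining NAD means stronger inhibition of SARM1 NADase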). The following applies: SAM-TIR HEK293T lysate NADase, at 1 µM, stronger effect = higher value.
The nature of assay [15]: restoration of touch response, mutant HTT neurons – whole organism, C. elegans mechanosensory neurons, N-terminal huntingtin (AID 1599). As to conditions: C. elegans polyQ-huntingtin mechanosensory neurons, stronger effect = higher value.
The mark [16] stands for this setting: stronger effect = lower value, cell number ratio, induced over uninduced.
Where [17] appears, read: measured here: relative caspase fold change +Dox/-Dox.
[18] abbreviates: measured here: total cells with miR-34 induction, stronger effect = lower value.
Setting [19] is: measured here: total cells without miR-34 induction.

NAD(+) hydrolase SARM1 (Homo sapiens), sequence (Q6SZW1 whole entry, looked up): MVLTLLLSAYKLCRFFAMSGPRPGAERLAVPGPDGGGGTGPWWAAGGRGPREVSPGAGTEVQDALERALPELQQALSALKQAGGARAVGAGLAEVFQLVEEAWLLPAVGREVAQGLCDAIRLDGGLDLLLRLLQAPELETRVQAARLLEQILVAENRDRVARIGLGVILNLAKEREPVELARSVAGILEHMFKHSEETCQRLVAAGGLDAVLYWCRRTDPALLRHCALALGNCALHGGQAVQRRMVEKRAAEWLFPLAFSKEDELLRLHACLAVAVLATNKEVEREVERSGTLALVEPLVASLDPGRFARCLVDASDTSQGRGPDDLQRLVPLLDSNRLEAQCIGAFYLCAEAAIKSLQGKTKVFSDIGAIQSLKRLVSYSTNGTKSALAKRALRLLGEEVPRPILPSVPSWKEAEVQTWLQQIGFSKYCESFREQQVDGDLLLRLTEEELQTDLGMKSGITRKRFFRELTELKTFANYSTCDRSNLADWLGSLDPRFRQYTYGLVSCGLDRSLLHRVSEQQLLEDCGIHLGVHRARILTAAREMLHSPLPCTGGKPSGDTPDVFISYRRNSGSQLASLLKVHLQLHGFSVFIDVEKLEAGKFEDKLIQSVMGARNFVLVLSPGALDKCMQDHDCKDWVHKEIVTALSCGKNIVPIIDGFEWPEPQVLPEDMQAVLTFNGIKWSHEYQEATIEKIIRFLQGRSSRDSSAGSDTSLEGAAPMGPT
6-phosphogluconate dehydrogenase, decarboxylating (Homo sapiens), sequence (P52209 whole entry, looked up): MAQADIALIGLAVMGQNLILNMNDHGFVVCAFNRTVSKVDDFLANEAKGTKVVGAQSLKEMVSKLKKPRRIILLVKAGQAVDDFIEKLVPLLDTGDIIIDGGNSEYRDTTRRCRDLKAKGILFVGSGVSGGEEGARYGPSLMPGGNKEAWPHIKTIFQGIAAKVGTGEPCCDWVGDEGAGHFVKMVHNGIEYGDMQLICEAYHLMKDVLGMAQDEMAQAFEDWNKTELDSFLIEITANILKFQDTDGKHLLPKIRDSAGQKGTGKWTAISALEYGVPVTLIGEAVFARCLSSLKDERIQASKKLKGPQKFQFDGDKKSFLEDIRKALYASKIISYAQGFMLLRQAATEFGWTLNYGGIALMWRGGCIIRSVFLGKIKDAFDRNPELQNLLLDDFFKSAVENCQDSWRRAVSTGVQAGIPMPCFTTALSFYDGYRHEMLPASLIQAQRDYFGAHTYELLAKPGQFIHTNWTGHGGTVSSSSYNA
Mitogen-activated protein kinase 7 (Homo sapiens), sequence (Q13164 whole entry, looked up, the tested form may be a part): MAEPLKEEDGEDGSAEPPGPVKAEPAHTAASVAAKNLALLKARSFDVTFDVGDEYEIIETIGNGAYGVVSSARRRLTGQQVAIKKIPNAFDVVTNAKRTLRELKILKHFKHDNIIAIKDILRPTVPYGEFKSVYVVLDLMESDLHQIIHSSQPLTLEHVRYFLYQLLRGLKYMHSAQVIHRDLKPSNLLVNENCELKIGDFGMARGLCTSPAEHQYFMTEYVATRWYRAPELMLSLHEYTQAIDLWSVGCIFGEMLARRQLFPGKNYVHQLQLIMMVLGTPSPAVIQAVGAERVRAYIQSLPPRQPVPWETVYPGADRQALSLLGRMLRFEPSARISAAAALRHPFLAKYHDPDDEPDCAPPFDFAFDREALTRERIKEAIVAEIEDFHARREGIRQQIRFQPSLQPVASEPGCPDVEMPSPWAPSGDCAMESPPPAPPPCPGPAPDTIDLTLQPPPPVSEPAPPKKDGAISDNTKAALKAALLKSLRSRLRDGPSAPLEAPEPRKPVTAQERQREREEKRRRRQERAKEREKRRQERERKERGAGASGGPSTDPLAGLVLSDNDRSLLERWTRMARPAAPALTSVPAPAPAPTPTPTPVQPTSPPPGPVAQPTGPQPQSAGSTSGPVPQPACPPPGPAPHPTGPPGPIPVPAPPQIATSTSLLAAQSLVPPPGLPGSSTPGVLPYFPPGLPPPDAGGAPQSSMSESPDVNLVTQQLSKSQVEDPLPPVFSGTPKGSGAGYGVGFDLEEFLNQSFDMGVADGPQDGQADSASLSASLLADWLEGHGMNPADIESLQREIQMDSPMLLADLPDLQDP
ATP-dependent translocase ABCB1 (Homo sapiens), sequence (P08183 whole entry, looked up): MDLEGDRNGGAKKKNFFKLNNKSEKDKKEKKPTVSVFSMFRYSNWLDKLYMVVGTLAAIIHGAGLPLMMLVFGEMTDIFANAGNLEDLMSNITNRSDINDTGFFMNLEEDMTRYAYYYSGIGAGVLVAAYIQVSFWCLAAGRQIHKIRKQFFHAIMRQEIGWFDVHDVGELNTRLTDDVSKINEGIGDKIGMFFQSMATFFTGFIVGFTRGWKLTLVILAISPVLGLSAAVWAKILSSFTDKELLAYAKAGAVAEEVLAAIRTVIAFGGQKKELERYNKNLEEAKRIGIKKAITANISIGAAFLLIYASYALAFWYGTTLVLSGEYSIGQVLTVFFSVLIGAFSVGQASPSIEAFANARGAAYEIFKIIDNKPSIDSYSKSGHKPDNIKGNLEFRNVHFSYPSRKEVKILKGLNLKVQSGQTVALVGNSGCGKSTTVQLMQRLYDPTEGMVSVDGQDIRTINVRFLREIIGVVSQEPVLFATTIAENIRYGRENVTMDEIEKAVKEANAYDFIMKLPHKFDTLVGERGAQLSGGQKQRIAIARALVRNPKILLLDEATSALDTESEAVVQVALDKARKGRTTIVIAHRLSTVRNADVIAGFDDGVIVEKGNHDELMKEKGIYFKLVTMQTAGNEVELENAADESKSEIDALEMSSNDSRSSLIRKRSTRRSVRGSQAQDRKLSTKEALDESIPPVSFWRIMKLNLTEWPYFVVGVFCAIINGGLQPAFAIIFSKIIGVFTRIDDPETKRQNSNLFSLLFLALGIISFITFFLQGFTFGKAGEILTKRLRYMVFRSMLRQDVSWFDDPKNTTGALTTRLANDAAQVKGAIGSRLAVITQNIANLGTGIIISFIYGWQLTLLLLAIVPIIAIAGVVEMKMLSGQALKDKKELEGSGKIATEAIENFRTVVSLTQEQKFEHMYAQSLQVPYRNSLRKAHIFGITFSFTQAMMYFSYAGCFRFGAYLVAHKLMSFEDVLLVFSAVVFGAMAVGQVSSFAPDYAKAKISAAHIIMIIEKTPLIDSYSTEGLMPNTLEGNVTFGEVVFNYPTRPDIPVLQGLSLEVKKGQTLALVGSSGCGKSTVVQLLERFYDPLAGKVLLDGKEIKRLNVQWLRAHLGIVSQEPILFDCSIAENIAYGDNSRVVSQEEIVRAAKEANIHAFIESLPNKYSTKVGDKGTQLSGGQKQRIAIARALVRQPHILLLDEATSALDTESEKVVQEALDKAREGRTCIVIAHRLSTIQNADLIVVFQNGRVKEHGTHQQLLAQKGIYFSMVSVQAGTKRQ

`C[C@@H]1O[C@@H](O[C@H]2[C@H](Oc3cc(O)c4c(c3)O[C@H](c3ccc(O)cc3)CC4=O)O[C@H](CO)[C@@H](O)[C@@H]2O)[C@H](O)[C@H](O)[C@H]1O`: the fluorescence slope change in assay [1] was 21.6% (inactive). Besides, the inhibition was -1.5% in [2] and 4.72% (inactive) in assay [11]. The compound further yielded a score in [3] of 1.92. Further, the cytochrome c release ratio in [4] is 1.05. In assay [5], this compound came in with an inhibition of aggregation of 82.5%. In addition, the glutamate uptake change in assay [6] was determined as 6.96%. Further, the inclusion score in assay [7] is 2. The compound also registered an aggregation suppression score in assay [8] of 1.02. Further, the survival in assay [9] is 7.67 (inactive). In addition, in [10], the parasite load remaining is 153% (inactive) and 66.6% (inactive). Further, the viability in assay [10] was 111% and 77.6%. Besides, the figures for the fold change in assay [12] (setting [16]) and in assay [12] (setting [17]) were 0.866 (inactive) and 1.55, respectively. The cell count in [12] (setting [18]) worked out at 9380; in assay [12] (setting [19]), 10800. Also, the luciferase signal in assay [13] was 60 AU (inactive).

As for `O=C(O)c1cc(O)c2c(c1)[C@H]([C@H]1c3cc(C(=O)O)cc(O)c3C(=O)c3c(O[C@@H]4O[C@H](CO)[C@@H](O)[C@H](O)[C@H]4O)cccc31)c1cccc(O[C@@H]3O[C@H](CO)[C@@H](O)[C@H](O)[C@H]3O)c1C2=O`, the inhibition in [11] is 6.02% (inactive). Also, in assay [14], the remaining NAD was 11 nM (inactive). In addition, in assay [13], the luciferase signal is 76 AU (inactive).

In the case of `COc1ccc(-c2cc(=O)c3ccccc3o2)cc1OC`, in assay [11], the inhibition was -3.02% (inactive). For the same compound, the luciferase signal in [13] was 76 AU (inactive).

As to `C[C@H]1[C@H]2CC[C@H]3[C@@H]4CC=C5C[C@@H](N(C)C)CC[C@]5(C)[C@H]4CC[C@]23CN1C`, the fluorescence slope change in assay [1] was 56.7% (active). For the same compound, the survival in assay [9] was 4.83 (inactive). In addition, in [10], the parasite load remaining is 168% (inactive) and 68.7% (inactive). In addition, the viability in [10] was 102% and 76.1%. In addition, the inhibition in [11] is 13.8% (inactive). Besides, the fold change is 0.82 (inactive) in [12] (setting [16]) and 1.54 in assay [12] (setting [17]). Moreover, the cell count in assay [12] (setting [18]) stood at 8300; in [12] (setting [19]), 10100. The luciferase signal in [13] is 40 AU (inactive).

As to `NC[C@@H]1O[C@H](O[C@H]2[C@@H](O)[C@H](O[C@@H]3[C@@H](O)[C@H](N)C[C@H](N)[C@H]3O[C@H]3O[C@H](CO)[C@@H](O)[C@H](O)[C@H]3N)O[C@@H]2CO)[C@H](N)[C@@H](O)[C@@H]1O`, the inhibition in assay [11] is -8.11% (inactive). Further, the remaining NAD in assay [14] is 10 nM (inactive). For the same compound, the luciferase signal in assay [13] was 80 AU (inactive).

With `CC(=O)[C@@]1(O)CC[C@H]2[C@@H]3C=C(Cl)C4=CC(=O)[C@@H]5C[C@@H]5[C@]4(C)[C@H]3CC[C@@]21C`, the inhibition in assay [11] was 3.58% (inactive). In assay [14], the remaining NAD was 10 nM (inactive). Besides, in assay [13], the luciferase signal is 32 AU (inactive).

On to `CO[C@H]1C[C@H](O[C@@H]2/C(C)=C/C[C@@H]3C[C@@H](C[C@]4(CC[C@H](C)[C@@H](C5CCCCC5)O4)O3)OC(=O)[C@@H]3C=C(C)/C(=N/O)[C@H]4OC/C(=C\C=C\[C@@H]2C)[C@]43O)O[C@@H](C)[C@@H]1O`, for which, in assay [11], the inhibition is -18% (inactive). Further, in assay [14], the remaining NAD was 23 nM (inactive). Also, the luciferase signal in assay [13] is 36 AU (inactive).

Turning to `C=C(C)[C@@H]1CC[C@]2(CO)CC[C@]3(C)[C@H](CC[C@@H]4[C@@]5(C)CC[C@H](O)C(C)(C)[C@@H]5CC[C@]43C)[C@@H]12`, the parasite load remaining in [10] is 104% (inactive). The viability in assay [10] was 78.6%. Also, in assay [11], the inhibition was 1.58% (inactive). Also, the fold change in assay [12] (setting [16]) is 0.941 (inactive); in assay [12] (setting [17]), 0.65. Moreover, the cell count was determined as 8530 in [12] (setting [18]) and 9060 in assay [12] (setting [19]). Further, the luciferase signal in [13] is 44 AU (inactive).

On to `CC[C@@H](C(=O)[C@@H](C)[C@@H](O)[C@H](C)CCc1ccc(C)c(O)c1C(=O)O)[C@H]1O[C@](CC)([C@H]2CC[C@](O)(CC)[C@H](C)O2)C[C@@H]1C`, for which the parasite load remaining in assay [10] was -0.295% (active). Further, in [10], the viability was determined as 110%. The inhibition in assay [11] is -6.18% (inactive). For the same compound, the fold change was 1.02 (inactive) in assay [12] (setting [16]) and 1.03 in assay [12] (setting [17]). Also, the cell count stood at 2440 in [12] (setting [18]) and 2390 in assay [12] (setting [19]). Also, the luciferase signal in assay [13] was 44 AU (inactive).

Consider `NC[C@H]1O[C@H](O[C@H]2[C@H](O[C@@H]3O[C@H](CO)[C@@H](O)[C@H]3O)[C@@H](O)[C@H](N)C[C@@H]2N)[C@H](N)[C@@H](O)[C@@H]1O`, for which the inhibition in [11] was -2.01% (inactive). For the same compound, in assay [14], the remaining NAD is 10 nM (inactive). Further, in [13], the luciferase signal was 40 AU (inactive).

Consider `CC1CCCC(C)N1NC(=O)c1ccc(Cl)c(S(N)(=O)=O)c1` (stereo not given), for which the values for the inhibition in assay [2] and in assay [11] were 16.7% and 6.91% (inactive), respectively. This compound returned a score in [3] of 1.67. This compound also displayed a rescue above control in assay [15] of -10.1. Moreover, the cytochrome c release ratio in assay [4] is 0.96. The compound also had an inhibition of aggregation in assay [5] of 25.5%. Besides, the glutamate uptake change in [6] was -0.09%. Besides, the inclusion score in assay [7] stood at 2. Further, the aggregation suppression score in assay [8] amounted to 1.2. Further, the survival in assay [9] was 5.92 (inactive). The parasite load remaining in [10] was 92.4% (inactive) and 77.2% (inactive). For the same compound, the viability in assay [10] was 76.8% and 96.5%. Besides, the results for the fold change in assay [12] (setting [16]) and in assay [12] (setting [17]) were 0.9 (inactive) and 4.97, respectively. Also, the figures for the cell count in [12] (setting [18]) and in assay [12] (setting [19]) were 7530 and 8360, respectively.

As to `O=c1cccc2cc(O)c(O)c(O)c2c1O`, the inhibition in [11] is 16.8% (inactive). Moreover, the luciferase signal in assay [13] is 60 AU (inactive).

On to `CCC(C)C(=O)OC1[C@@H]2CC3=C4CC(=O)O[C@@H](c5ccoc5)[C@]4(C)CCC3[C@@](C)(C2=O)[C@@H](CC(=O)OC)C1(C)C` (stereo not given in full), for which the inhibition in assay [11] was 6.33% (inactive). Besides, the luciferase signal in [13] is 116 AU (inactive).
